Compound activity deposited in PubChem by Sanford-Burnham Center for Chemical Genomics.
CD11b adhes enh: enhancers of human CD11b/CD18 binding to fibrinogen | P05107+P11215 | K562 CD11b/CD18 adhesion to fibrinogen, ATPlite luminescence | activation, % at 10 µM | 0.07% of 93,000 active;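 active = 10 µM primary screen giving 50% or more activity, confirmed by 40% or more on retest at that dose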
CYP2C9 activ: increases human cytochrome P450 2C9 activity; P11712; recombinant CYP2C9, luciferin-H conversion, luminescence; active compounds read high; factor 1 = untreated enzyme, 0 = blocked; activation factor at 5 µM; 1.4% of 96,000 active;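 active = activation factor of 2 or more for CYP2C9 at a 5 µM dose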
Target sequence (P11712 whole entry, looked up): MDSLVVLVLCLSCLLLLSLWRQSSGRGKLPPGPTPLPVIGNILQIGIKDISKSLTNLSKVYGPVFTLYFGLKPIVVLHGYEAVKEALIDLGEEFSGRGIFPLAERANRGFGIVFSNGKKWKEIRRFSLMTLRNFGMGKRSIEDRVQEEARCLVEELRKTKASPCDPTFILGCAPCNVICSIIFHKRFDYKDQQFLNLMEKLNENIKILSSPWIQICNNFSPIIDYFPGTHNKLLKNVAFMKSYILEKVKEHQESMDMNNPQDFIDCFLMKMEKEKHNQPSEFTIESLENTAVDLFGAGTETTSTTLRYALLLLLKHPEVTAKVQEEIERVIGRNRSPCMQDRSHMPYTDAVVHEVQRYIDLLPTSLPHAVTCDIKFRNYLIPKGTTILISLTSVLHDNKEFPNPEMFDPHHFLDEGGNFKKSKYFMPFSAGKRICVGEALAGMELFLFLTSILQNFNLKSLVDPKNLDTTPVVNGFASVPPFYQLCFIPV
CD11b adhes inh: CD11b/CD18-fibrinogen binding inhibition | P05107+P11215 | K562 CD11b/CD18 adhesion to fibrinogen, ATPlite luminescence; Mn2+ added to activate the integrin | inhibition, % at 10 µM | 0.54% of 93,000 active | AID 1497;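 active = primary inhibition of 50% or more at 10 µM, then 40% or more on retest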
CYP2C19 inhib: inhibitors of human CYP2C19; CYP2C19 Supersomes, luciferin-H EGE luminescence, 30 min; inhibition, % at 5 µM; 21% of 96,000 active; P33261;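 active = CYP2C19 inhibition above a set limit at 5 µM in the primary screen, cut at about 50% in these data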
CYP2C19 activ: activators of human cytochrome P450 2C19; recombinant CYP2C19, luciferin-H EGE luminescence; active compounds read high; 0 = fully inhibited enzyme, 1 = untreated enzyme; 96,000 tested, under 10 active; P33261; activation factor at 5 µM;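 active = activation factor of at least 2 at 5 µM in the primary screen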
CYP2C9 inhib: human CYP2C9 inhibition | 20% of 96,000 active | P11712 | CYP2C9 Supersomes, luciferin-H conversion, luminescence | AID 777 | inhibition, % at 5 µM;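 active = blocking of liver enzyme CYP2C9 beyond about 50% at 5 µM, limit read from the data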
Hits are given with their value. Only some compounds are listed: those with a hit (about 28% of all), similar ones and a draw of the others.

How did O=C(Cn1nnc(-c2ccncc2)n1)NCCc1ccccc1 do in these assays?
CD11b adhes enh: inactive; CYP2C9 activ: inactive; CD11b adhes inh: inactive; CYP2C19 inhib: 73; CYP2C19 activ: inactive; CYP2C9 inhib: 72

What do the screens show for `Cc1cc(S(=O)(=O)NC2CCCC2)ccc1F`?
CD11b adhes enh: inactive; CYP2C9 activ: inactive; CD11b adhes inh: inactive; CYP2C19 inhib: inactive; CYP2C19 activ: inactive; CYP2C9 inhib: inactive

Results for CSc1cccc(NS(=O)(=O)c2ccc(F)cc2)c1 ?
CD11b adhes enh: inactive; CYP2C9 activ: inactive; CD11b adhes inh: inactive; CYP2C19 inhib: 96; CYP2C19 activ: inactive; CYP2C9 inhib: 91

Results for Fc1ccccc1COc1ccc(-c2nnn(Cc3ccccc3F)n2)cc1 ?
CD11b adhes enh: inactive; CYP2C9 activ: inactive; CD11b adhes inh: inactive; CYP2C19 inhib: inactive; CYP2C19 activ: inactive; CYP2C9 inhib: inactive

How did COc1ccccc1N1CCN(S(=O)(=O)c2cccs2)CC1 do in these assays?
CD11b adhes enh: inactive; CYP2C9 activ: inactive; CD11b adhes inh: inactive; CYP2C19 inhib: inactive; CYP2C19 activ: inactive; CYP2C9 inhib: 83

How did O=C(COc1ccc(Cl)cc1Cl)NC(=S)N1CCCc2ccccc21 do in these assays?
CD11b adhes enh: inactive; CYP2C9 activ: inactive; CD11b adhes inh: inactive; CYP2C19 inhib: 60; CYP2C19 activ: inactive; CYP2C9 inhib: 62

How did Cc1ccc(-c2nc(NC(=O)CSc3nnc(C)s3)ns2)cc1 do in these assays?
CD11b adhes enh: inactive; CYP2C9 activ: inactive; CD11b adhes inh: inactive; CYP2C19 inhib: 65; CYP2C19 activ: inactive; CYP2C9 inhib: inactive

What do the screens show for `CCc1c(C)sc(NC(=O)c2cc(-c3ccc(OC)c(OC)c3)on2)c1C#N`?
CD11b adhes enh: inactive; CYP2C9 activ: inactive; CD11b adhes inh: inactive; CYP2C19 inhib: inactive; CYP2C19 activ: inactive; CYP2C9 inhib: inactive

Results for COc1ccccc1N1CCN(S(=O)(=O)c2ccc(Br)s2)CC1 ?
CD11b adhes enh: inactive; CYP2C9 activ: inactive; CD11b adhes inh: inactive; CYP2C19 inhib: inactive; CYP2C19 activ: inactive; CYP2C9 inhib: inactive

Results for COc1ccc(C(=O)N2CCN(Cc3cc(OC)c(O)c(OC)c3)CC2)cc1OC ?
CD11b adhes enh: inactive; CYP2C9 activ: inactive; CD11b adhes inh: inactive; CYP2C19 inhib: inactive; CYP2C19 activ: inactive; CYP2C9 inhib: inactive

How did C=CCOc1ccccc1/C=N/O do in these assays?
CD11b adhes enh: inactive; CYP2C9 activ: inactive; CD11b adhes inh: inactive; CYP2C19 inhib: inactive; CYP2C19 activ: inactive; CYP2C9 inhib: inactive

What do the screens show for `CCOC(=O)N1CCC(n2c(SCC(=O)Nc3nccs3)nc3ccsc3c2=O)CC1`?
CD11b adhes enh: inactive; CYP2C9 activ: inactive; CD11b adhes inh: inactive; CYP2C19 inhib: inactive; CYP2C19 activ: inactive; CYP2C9 inhib: 61.4

How did CC(C)c1ccc(CN2CC(C(=O)O)CC2=O)cc1 (stereo not drawn) do in these assays?
CD11b adhes enh: inactive; CYP2C9 activ: inactive; CD11b adhes inh: inactive; CYP2C19 inhib: inactive; CYP2C19 activ: inactive; CYP2C9 inhib: inactive

What do the screens show for `COc1ccc(Cc2c(O)nc[nH]c2=O)cc1`?
CD11b adhes enh: inactive; CYP2C9 activ: inactive; CD11b adhes inh: inactive; CYP2C19 inhib: inactive; CYP2C19 activ: inactive; CYP2C9 inhib: inactive

Results for CCCCCCc1nc2ccccc2c(=O)n1NC(=O)c1c(O)c2cccc3c2n(c1=O)CCC3 ?
CD11b adhes enh: inactive; CYP2C9 activ: inactive; CD11b adhes inh: inactive; CYP2C19 inhib: inactive; CYP2C19 activ: inactive; CYP2C9 inhib: inactive

Results for COc1ccc(C(=O)CCC(=O)O)cc1 ?
CD11b adhes enh: inactive; CYP2C9 activ: inactive; CD11b adhes inh: inactive; CYP2C19 inhib: inactive; CYP2C19 activ: inactive; CYP2C9 inhib: inactive

Results for O=C(Nc1ncc(Cc2ccccc2)s1)C1COc2ccccc2O1 (stereo not drawn) ?
CD11b adhes enh: inactive; CYP2C9 activ: inactive; CD11b adhes inh: inactive; CYP2C19 inhib: inactive; CYP2C19 activ: inactive; CYP2C9 inhib: inactive

What do the screens show for `Cc1ccc(CCNC(=O)C2CCN(S(=O)(=O)c3ccc4c(c3)CCC(=O)N4)CC2)cc1`?
CD11b adhes enh: inactive; CYP2C9 activ: inactive; CD11b adhes inh: inactive; CYP2C19 inhib: inactive; CYP2C19 activ: inactive; CYP2C9 inhib: inactive

Results for COc1ccccc1NC(=O)C1CC(=O)N(c2ccc(F)cc2)C1 (stereo not drawn) ?
CD11b adhes enh: inactive; CYP2C9 activ: inactive; CD11b adhes inh: inactive; CYP2C19 inhib: inactive; CYP2C19 activ: inactive; CYP2C9 inhib: inactive

Results for Cc1ccc(/C=C2\CCC3=C2OC(N)=C(C#N)C3c2ccc(C)cc2)cc1 (stereo not drawn) ?
CD11b adhes enh: inactive; CYP2C9 activ: inactive; CD11b adhes inh: inactive; CYP2C19 inhib: inactive; CYP2C19 activ: inactive; CYP2C9 inhib: 56

What do the screens show for `CCN1CCc2c(C#N)c(N3CCOCC3)nc(NCc3ccccc3)c2C1`?
CD11b adhes enh: inactive; CYP2C9 activ: inactive; CD11b adhes inh: inactive; CYP2C19 inhib: inactive; CYP2C19 activ: inactive; CYP2C9 inhib: 70

Results for CC(C)n1cc(C(=O)c2cc(Br)ccc2O)cc(C#N)c1=O ?
CD11b adhes enh: inactive; CYP2C9 activ: inactive; CD11b adhes inh: inactive; CYP2C19 inhib: 98; CYP2C19 activ: inactive; CYP2C9 inhib: 88

What do the screens show for `CCCn1c(=O)c(C(=O)Nc2nnc(CC)s2)c(O)c2ccccc21`?
CD11b adhes enh: inactive; CYP2C9 activ: inactive; CD11b adhes inh: inactive; CYP2C19 inhib: inactive; CYP2C19 activ: inactive; CYP2C9 inhib: inactive

How did COc1ccc2c(c1)CCc1c(C(=O)N3CCOCC3)noc1-2 do in these assays?
CD11b adhes enh: inactive; CYP2C9 activ: inactive; CD11b adhes inh: inactive; CYP2C19 inhib: inactive; CYP2C19 activ: inactive; CYP2C9 inhib: inactive

What do the screens show for `CC(=O)NC1CC2CCC(C1)N2Cc1ccc(C)cc1` (stereo not drawn)?
CD11b adhes enh: inactive; CYP2C9 activ: inactive; CD11b adhes inh: inactive; CYP2C19 inhib: 54.4; CYP2C19 activ: inactive; CYP2C9 inhib: inactive

How did O=C(NCCc1csc(-c2cccnc2)n1)c1cccc2ccccc12 do in these assays?
CD11b adhes enh: inactive; CYP2C9 activ: inactive; CD11b adhes inh: inactive; CYP2C19 inhib: 78.9; CYP2C19 activ: inactive; CYP2C9 inhib: 86.2

Results for CCc1ccc(S(=O)(=O)NCc2csc(-c3ccccc3)n2)s1 ?
CD11b adhes enh: inactive; CYP2C9 activ: inactive; CD11b adhes inh: inactive; CYP2C19 inhib: inactive; CYP2C19 activ: inactive; CYP2C9 inhib: 76

What do the screens show for `Cc1occc1-c1nnc(SCC(=O)NC(=O)NC(C)C)n1N`?
CD11b adhes enh: inactive; CYP2C9 activ: inactive; CD11b adhes inh: inactive; CYP2C19 inhib: inactive; CYP2C19 activ: inactive; CYP2C9 inhib: inactive

Results for CCCC(=O)Nc1ccc(NC(=O)c2ccco2)c(OC)c1 ?
CD11b adhes enh: inactive; CYP2C9 activ: inactive; CD11b adhes inh: inactive; CYP2C19 inhib: inactive; CYP2C19 activ: inactive; CYP2C9 inhib: 71

What do the screens show for `CCN(CC)S(=O)(=O)c1ccc(NC2c3ncccc3C(=O)N2Cc2ccccc2)cc1` (stereo not drawn)?
CYP2C9 activ: inactive; CYP2C19 inhib: inactive; CYP2C19 activ: inactive; CYP2C9 inhib: inactive

Results for CC(=O)Nc1ccc(C(=O)CSc2nnc3scc(-c4ccccc4)n23)cc1 ?
CD11b adhes enh: inactive; CYP2C9 activ: inactive; CD11b adhes inh: inactive; CYP2C19 inhib: inactive; CYP2C19 activ: inactive; CYP2C9 inhib: 58
